Measurements as given in PubChem BioAssay.
Several values for one entry are separate records, joined by “and”; a condition that tells them apart may be missing. Equal entries are not always repeated. A number with no mark means an inactive call. Activity calls are given as the source filed them.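 The calls were made as follows: active = thallium flux through the channel raised or lowered by more than 3 SD from vehicle-only wells, actives on both sides; inactive = the rest.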

How the values were obtained:
Experiment in all cases: modulators of BK channel variants, profiling panel, selectivity assay, cell-based, U2OS BacMam, thallium flux, beta subunits (AID 1259406);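 also: initial slope of Thallos dye fluorescence rise after thallium is added; log ratio against the mean of 0.3% DMSO vehicle wells on the same plate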
F380Y = conditions: at 30 µM
F380Y/beta1 = conditions: at 30 µM
F380Y/beta2Delta = conditions: at 30 µM
F380Y/beta4 = conditions: at 30 µM
[1] = biological target: Calcium-activated potassium channel subunit alpha-1 (Homo sapiens) + Leucine-rich repeat-containing protein 26 (Homo sapiens) (UniProt Q12791+Q2I0M4); conditions: F380Y/Slo1WT/gamma1, at 30 µM
R275C = conditions: at 30 µM
R275C/beta1 = conditions: at 30 µM
R275C/beta2Delta = conditions: at 30 µM
R275C/beta4 = conditions: at 30 µM
R275C/Slo1WT/beta2 = conditions: at 30 µM

Chain of Calcium-activated potassium channel subunit alpha-1 (Homo sapiens) + Leucine-rich repeat-containing protein 26 (Homo sapiens) (Q2I0M4 whole entry, looked up, one chain of several): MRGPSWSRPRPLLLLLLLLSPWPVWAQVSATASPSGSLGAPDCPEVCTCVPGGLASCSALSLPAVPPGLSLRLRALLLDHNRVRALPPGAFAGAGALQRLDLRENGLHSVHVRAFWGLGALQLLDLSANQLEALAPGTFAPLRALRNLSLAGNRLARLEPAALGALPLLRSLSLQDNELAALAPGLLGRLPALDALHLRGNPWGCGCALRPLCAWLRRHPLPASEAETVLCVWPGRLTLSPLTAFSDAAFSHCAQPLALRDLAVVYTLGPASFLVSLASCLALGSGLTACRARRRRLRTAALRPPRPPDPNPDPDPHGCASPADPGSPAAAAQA

| SMILES | log fold change Tl+ flux (F380Y) | log fold change Tl+ flux (F380Y/beta1) | log fold change Tl+ flux (F380Y/beta2Delta) | log fold change Tl+ flux (F380Y/beta4) | log fold change Tl+ flux [1] | log fold change Tl+ flux (R275C) | log fold change Tl+ flux (R275C/beta1) | log fold change Tl+ flux (R275C/beta2Delta) | log fold change Tl+ flux (R275C/beta4) | log fold change Tl+ flux (R275C/Slo1WT/beta2) |
| --- | --- | --- | --- | --- | --- | --- | --- | --- | --- | --- |
| CCN(CC)CCNC(=O)c1cc(Cl)c(N)cc1OC | -0.00476 | -0.00572 | -0.0588 | -0.0267 | 0.0156 | 0.0337 | -0.0145 | -0.0122 | -0.0991 | -0.0439 |
| CC(=O)Nc1ccc(CC(=O)O)cc1 | -0.0209 | -0.00468 | -0.0235 | -0.0309 | -0.0302 | -0.0367 | -0.0357 | -0.0277 | -0.0244 | -0.00738 |
| CC(C)(C(=O)c1cccnc1)c1cccnc1 | -0.0599 | 0.0309 | -0.0492 | -0.00737 | -0.0176 | -0.0634 | 0.0377 | -0.0241 | 0.0328 | 0.0667 |
| CC(=O)Oc1ccccc1C(=O)Nc1ncc([N+](=O)[O-])s1 | -0.199 (active) | 0.0346 | -0.0604 | -0.0482 | 0.139 (active) | -0.00393 | 0.0452 | 0.237 (active) | 0.0513 | 0.00625 |
| C#C[C@]1(O)CC[C@H]2[C@@H]3CCc4cc(OC)ccc4[C@H]3CC[C@@]21C | -0.0454 | -0.0068 | -0.0353 | 0.0115 | -0.0403 | -0.0453 | 0.019 | -0.00738 | 0.00852 | -0.04 |
| CC(=O)O[C@H]1C[C@@H]2CC[C@@H]3[C@H](CC[C@@]4(C)[C@H]3C[C@H]([N+]3(C)CCCCC3)[C@@H]4OC(C)=O)[C@@]2(C)C[C@@H]1N1CCCCC1 | 0.0327 | 0.014 | 0.00769 | 0.00267 | -0.00222 | -0.114 (active) | 0.00114 | -0.0355 | 0.018 | 0.0408 |
| CC(C)NCC(O)COc1ccc(CCOCC2CC2)cc1 (stereo not given) | -0.00418 | 0.0244 | 0.0281 | 0.0205 | -0.00804 | 0.0179 | 0.00923 | -0.0652 | -0.0167 | -0.00955 |
| CCc1oc2ccccc2c1C(=O)c1cc(Br)c(O)c(Br)c1 | 0.395 (active) | 0.958 (active) | 0.479 (active) | 0.628 (active) | 0.428 (active) | 0.0187 | 0.704 (active) | 0.431 (active) | 0.722 (active) | 0.347 (active) |
| CCCN[C@H]1CCc2nc(N)sc2C1 | 0.0634 and -0.0393 | 0.0248 | 0.0149 and -0.064 | 0.049 | -0.0398 and 0.00679 | -0.0132 and -0.0398 | -0.0125 and -0.021 | -0.0052 and -0.0245 | 0.000139 | 0.0182 |
| O=C1Nc2ccc(Cl)cc2[C@@](C#CC2CC2)(C(F)(F)F)O1 | 0.0449 | 0.167 (active) | 0.0472 | 0.0723 | 0.0446 | -0.166 (active) | 0.275 (active) | 0.119 (active) | 0.11 (active) | -0.0224 |
| CN(C)CC/C=C1/c2ccccc2COc2ccc(CC(=O)O)cc21 | 0.0275 | 0.0119 | 0.053 | 0.0784 | 0.00396 | -0.0501 | 0.0368 | 0.00503 | 0.0335 | 0.0239 |
| Oc1ccc(C2CNCCc3c2cc(O)c(O)c3Cl)cc1 (stereo not given) | 0.0202 | -0.0465 | 0.057 | 0.0586 | 0.0552 | -0.0214 | 0.0235 | 0.0656 | 0.0211 | 0.0233 |
| Nc1nc(N)nc(-c2cc(Cl)ccc2Cl)n1 | 0.00819 | 0.00785 | -0.0416 | -0.00342 | -0.0223 | -0.0835 | -0.0137 | -0.0163 | -0.0246 | -0.0527 |
| C[C@@H]1C[C@H]2[C@@H]3CCC4=CC(=O)C=C[C@]4(C)[C@@]3(F)[C@@H](O)C[C@]2(C)[C@H]1C(=O)CO | 0.0533 | 0.0836 | 0.0651 | 0.0601 | 0.0369 | -0.061 | 0.178 (active) | 0.0622 | 0.0336 | 0.0113 |
| Cc1[nH]c(=O)c(C#N)cc1-c1ccncc1 | 0.00987 | -0.00723 | -0.015 | -0.0201 | 0.0127 | -0.0168 | -0.000763 | 0.0393 | 0.0209 | 0.0443 |
| CN(C)CC[C@@H](c1ccc(Cl)cc1)c1ccccn1 | 0.112 (active) | 0.0236 | 0.0413 | 0.0471 | -0.00445 | -0.0353 | 0.0461 | 0.00905 | 0.0349 | 0.0166 |
| COc1cc(OC)c(C(=O)CCCN2CCCC2)c(OC)c1 | -0.00984 | -0.00851 | -0.00493 | -0.0142 | 0.0079 | 0.0465 | 0.0151 | 0.0392 | 0.0301 | 0.0326 |
| CCOC(=O)C1=C(C)NC(C)=C(C(=O)OC)C1c1cccc(Cl)c1Cl (stereo not given) | 0.00922 | -0.0618 | -0.162 (active) | -0.261 (active) | 0.00637 | -0.00728 | -0.0274 | 0.0156 | 0.114 | -0.0293 |
| COc1ccc2nc(S(=O)Cc3ncc(C)c(OC)c3C)[nH]c2c1 (stereo not given) | 0.0402 | 0.0641 | 0.0168 | 0.00709 | 0.0324 | 0.00389 | 0.0492 | 0.00389 | 0.0199 | 0.0436 |
| CCCOc1ccc(C(=O)OCCN(CC)CC)cc1N | 0.0362 | -0.0262 | 0.0489 | 0.0262 | 0.00339 | 0.0442 | -0.0232 | 0.0224 | 0.00943 | -0.0584 |
| COc1ccccc1N1CCN(CC(O)COc2cccc3ccccc23)CC1 (stereo not given) | -0.03 | -0.0336 | -0.0539 | -0.114 (active) | 0.00615 | -0.067 | 0.198 (active) | -0.0952 | 0.167 (active) | -0.0505 |
| CCN(CC)CC1CCCCN1CC(=O)N1c2ccccc2C(=O)Nc2cccnc21 (stereo not given) | -0.00678 | 0.0276 | 0.0497 | -0.01 | 0.0283 | -0.0778 | 0.0108 | 0.0199 | 0.0303 | 0.0393 |
| COc1cc(C(=O)NC2CCCNC2)cc(OC)c1OC (stereo not given) | -0.0595 | -0.0621 | -0.0479 | -0.0783 | 0.00703 | -0.0701 | -0.0128 | 0.000824 | 0.00216 | -0.0186 |
| CC(C)NCC(O)COc1ccc(COCCOC(C)C)cc1 (stereo not given) | 0.0667 | 0.0784 | 0.00366 | 0.0255 | 0.0397 | -0.0696 | -0.003 | -0.0507 | 0.0137 | 0.0109 |
| Nc1nnc(-c2cccc(Cl)c2Cl)c(N)n1 | -0.00765 | -0.046 | -0.0167 | -0.0171 | 0.000443 | 0.00303 | 0.00854 | 0.0465 | -0.0247 | -0.000749 |
